Screening data from PubChem.
Only some compounds are listed: those with a hit (about 7.9% of all), similar ones and a draw of the others.
MCF10A rereplic – induces DNA re-replication in MCF 10a normal breast cells | MCF 10A DNA re-replication, Hoechst nuclear intensity, 48 h | Potency, µM (top dose mostly 46.1 µM), for inactives: at the top dose activity, positive = re-replication, most hits filed as activators | actives 2.9% (n = 350,000) | AID 624296; further: % of control where 0% means no effect; nearly all actives have a fitted effect of over 50% in size
SW480 rerep – inducers of DNA re-replication in SW480 colon cancer cells; SW480 DNA re-replication, Hoechst DNA content imaging, 48 h; Potency, µM (titrated, usually from 46.1 µM), for inactives: top-dose re-replication activation, actives largely listed as activators; actives 1.8% (n = 340,000); further: % of control where 0% means no effect; nearly all actives have a fitted effect of over 55% in size
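Cells (250 per well) received 23 nL compound or DMSO by pin tool and were kept 48 hr at 37 C, 5% CO2. Nuclei were then stained with Hoechst for 40 min and scanned for DNA content.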
KB-V1 MDR tox – KB-V1 MDR subline cytotoxicity | actives 3.4% (n = 400,000) | Potency, µM (top dose mostly 46.1 µM), most hits filed as cytotoxic | KB-V1 MDR cells viability, CellTiter-Glo, 72 h; further: on the % scale 0 is the no-effect control and ±100 the full control effect; nearly all actives have a fitted effect of over 60% in size
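Luminescent ATP read-out (CellTiter-Glo, 10 min) measures survival of drug-selected KB-V1 MDR cells after 72 h, 37 degrees C compound exposure. Medium: phenol-red-free DMEM, 10% FBS. Values from fitted concentration-response curves.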
HT1080-NT tox – kills 2HG-producing HT-1080-NT fibrosarcoma cells | AID 686970 | HT-1080-NT fibrosarcoma viability, CellTiter-Glo ATP luminescence, 48 h | actives 1.6% (n = 360,000) | Potency, µM (doses to about 46.1 µM), for the others: at the top dose activity, negative = less viability, usual class: cytotoxic;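 further: NT is the 2HG producing partner of a matched IDH1 knockdown line; 0% = DMSO-treated cells and -100% = media-only wells without cells; nearly all actives have a fitted effect of over 55% in size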
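HT-1080-NT; 750 cells/well; 5% FBS RPMI; 48 h compound, 37 degrees C; CellTiter-Glo luminescence; curve fitting and curve-class assignment.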
HT1080 IDH1KD tx – toxicity to HT-1080 IDH1 knockdown cells (counter line); actives 2% (n = 360,000); HT-1080 IDH1 knockdown viability, ATP luminescence, 48 h; Potency, µM (highest dose often 46.1 µM), for the others: at the top dose activity, negative = toxicity, hits mostly cytotoxic; AID 686971;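 further: 0% = DMSO wells and -100% = cell-free medium wells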
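Knockdown cells (IDH1KD HT-1080) received compounds 2 h after plating at 750 cells/well and were kept 48 h at 37 °C in 5% FBS RPMI. A CellTiter-Glo luminescence read gave % activity for curve fitting.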
KB-3-1 cytotox – kills parental KB-3-1 adenocarcinoma cells | KB-3-1 viability, CellTiter-Glo ATP luminescence, 72 h | Potency, µM (doses to about 46.1 µM), actives largely listed as cytotoxic | actives 1.4% (n = 400,000); further: on the % scale 0 is the no-effect control and ±100 the full control effect; nearly all actives have a fitted effect of over 60% in size
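Cytotoxicity in the drug-sensitive parental line KB-3-1 was scored as loss of CellTiter-Glo luminescence following 72 h incubation with compound. Values come from curve fitting of normalized concentration-response data.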
* = called active by the depositor; i = inactive; ? = inconclusive; . = no result given; [ ] = dose if it differs, or a comment. The call rests on the fitted dose curve; in most records, active means well fitted curve in the direction sought with a large enough effect; inconclusive means small, poorly fitted or top-dose-only effect, or another doubt; inactive means no such curve, though single readings can be large; an effect the other way counts as inactive or inconclusive. Potency means the concentration at half of the fitted maximal effect.

SMILES	MCF10A rereplic	SW480 rerep	KB-V1 MDR tox	HT1080-NT tox	HT1080 IDH1KD tx	KB-3-1 cytotox
Nc1c(-c2cccc(Cl)c2)cnn1-c1cccc(C(F)(F)F)c1	11%	3%	21µM*	?	-28%	?
O=C1NC(c2ccc3c(c2)OCO3)Nc2ccccc21 (configuration not stated)	?	?	?	?	5%[9.24 µM]	?
O=c1cc(O)c2c(=O)n(Cc3ccccc3)c3ccccc3c2o1	?	12%	6.5µM*	-15%	-24%	i
CCN(CC)C(=O)c1oc2ccc(S(=O)(=O)N3CCCCCC3)cc2c1C	30%	3%	13µM*	?	-18%	i
CC(=O)c1cccc(N(CC(=O)Nc2ccc(S(=O)(=O)N3CCOCC3)cc2)S(C)(=O)=O)c1	-2%	-14%	i	-8%	-11%	i
CCOc1ccc(N(CC(=O)NCCSCc2ccccc2)S(C)(=O)=O)cc1	14%	2%	?	-5%	-3%	i
CC(c1ccccc1)N1CCC(CNC(=S)Nc2cccc(Cl)c2)C1 (configuration not stated)	?	?	i	18µM*	18µM*	i
CC(C)C1C(=O)Nc2ccc(S(=O)(=O)NCc3ccc(Cl)cc3)cc21 (configuration not stated)	.	.	i	.	.	i
Cn1nnc2c(N3CCN(Cc4ccccc4)CC3)ncnc21	.	.	.	2%	14%	.
Cc1ccc(C(=O)O/N=C(\N)c2ccccn2)c(Cl)c1	4%	-5%	?	16µM*	?	?
COCCn1nnnc1C(c1cc2cc(C)cc(C)c2[nH]c1=O)N1CCN(c2ccccc2F)CC1 (configuration not stated)	2%	1%	23µM*	4%	-3%	i
Cc1ccc(S(=O)(=O)Nc2ccc(Nc3nccn4c(-c5cccc(OC(F)(F)F)c5)cnc34)cc2)cc1	.	.	?	18µM*	?	?
COc1cc(OC)cc(-c2nc3ccccc3c(=O)n2OC(=O)c2ccccc2C)c1	16µM*	0%	?	?	?	i
COc1ccc(C(=O)c2cn(CC(=O)Nc3cc(C)ccc3C)c3nc(C)ccc3c2=O)cc1	.	.	i	.	.	i
CCc1nc2ccccc2c(=O)n1NCCc1ccccc1	?	0%	i	26%	17%	i
COc1ccc(-c2cc(-c3ccccc3)c(C#N)c(S(C)=O)n2)cc1 (configuration not stated)	5.2µM*	?	i	?	?	?
C=CCn1c(SCC(=O)Nc2ccc3c(c2)OCO3)nnc1-c1ccccc1OC	-1%	-1%	i	-20%	-26%	i
O=c1[nH]nc(SCCS(=O)(=O)c2ccc(F)cc2)n1-c1ccccc1	23µM*	16%	i	?	?	i
Cc1cccc(C(=O)Oc2c(Br)cc(Br)cc2/C=N/NC(=O)c2ccncc2)c1	1%	2%	i	12%	15%	i
Cc1ccc(-c2nn(-c3cc(Cl)ccc3[N+](=O)[O-])c(=O)c3ccccc23)cc1C	30%	?	i	-4%	-5%	i
CCn1c(SCC(=O)Nc2cccnc2Cl)nnc1-c1ccccc1	-1%	5%	21µM*	5%	5%	i
CCN1C(=O)c2cccc3c(S(=O)(=O)Nc4ccc(O)c(C(=O)O)c4)ccc1c23	6%	0%	i	8%	25%	i
Clc1ccc(/C=C\c2nccc3c2[nH]c2ccccc23)cc1	2.6µM*	9.2µM*	?	21µM*	18µM*	i
CCOc1ccc(/C=C/C(=O)NCCc2ccc(OC)c(OC)c2)cc1	3%	-1%	16µM*	-1%	3%	i
